Sampled rows, rich in hits. Any-hit rate of the full collection: about 0.93%.
CIT2 TOR yeast – modulators of CIT2-GFP expression in yeast, primary screen, S. cerevisiae, GFP fusion, multiplex flow cytometry, MLPCN library; S. cerevisiae CIT2-GFP strain, 3 h; 100 means same as DMSO wells; 0.065% of 320,000 active; AID 2029, 2009; GFP response vs DMSO, % at 10 µM;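 active = GFP response relative to DMSO above a set limit, near the screen mean plus 3 SD, cut at about 150% in these data; inconclusive = Fewer than 70 cells measured for a yeast strain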;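 note: ratio of well median GFP fluorescence to mean of DMSO wells on the plate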
LAP4-GFP MLPCN – modulators of LAP4-GFP expression in yeast, primary screen, S. cerevisiae, multiplex flow cytometry, MLPCN library | 0.34% of 320,000 active | 3 h; median GFP as percent of DMSO wells | AID 2023, 2009 | GFP response vs DMSO, % at 10 µM;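 active = GFP response vs DMSO above a set limit, about the screen mean plus 3 SD, cut at about 150% in these data; inconclusive = under 70 cell events counted for the yeast strain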
AGP1 TOR yeast – modulators of AGP1-GFP expression in yeast TOR pathway, primary screen, cell-based, multiplex flow cytometry, S. cerevisiae, MLPCN library; GFP response vs DMSO, % at 10 µM; 0.02% of 320,000 active; AID 2066, 2009; 3 h; GFP as percent of DMSO wells;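 active = GFP response relative to DMSO above a set limit, near screen average plus 3 SD, cut at about 150% in these data; inconclusive = fewer than 70 cells counted for the yeast strain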;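 note: median GFP channel fluorescence of the gated AGP1 strain per well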
RPL19A TOR yeast – RPL19A-GFP expression modulators in yeast, primary screen, cell-based, S. cerevisiae, multiplex flow cytometry, MLPCN. S. cerevisiae RPL19A-GFP strain, 3 h; stronger effect = lower value. percent response vs DMSO, % at 10 µM. 0.3% of 330,000 active. AID 2025, 2009;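 active = percent response vs DMSO below 50%; inconclusive = fewer than 70 events counted for the yeast strain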;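 note: median channel GFP fluorescence of the barcoded RPL19A-GFP strain; ratio of sample median GFP to plate DMSO average so 100% = DMSO; lower means less RPL19A-GFP as with rapamycin TOR inhibition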
MEP2-GFP yeast – modulators of MEP2-GFP levels in yeast, primary screen, S. cerevisiae, multiplex flow cytometry, MLPCN library. S. cerevisiae MEP2-GFP strain, 3 h; 100% = DMSO control level. GFP response vs DMSO, % at 10 µM. 0.51% of 330,000 active. AID 2016, 2009;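 active = GFP response versus DMSO above a set limit, roughly screen mean plus 3 SD, cut at about 180% in these data; inconclusive = fewer than 70 cells counted for a yeast strain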;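 note: median GFP fluorescence of the barcode-gated MEP2-GFP cells per well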
Active calls of the source: *; [ ] = remark or other dose.

For O=C(Nc1cccc(F)c1)c1ccc(-c2ccccc2Cl)o1 the results were CIT2 TOR yeast 92.6, LAP4-GFP MLPCN 115.0, AGP1 TOR yeast 95.6, RPL19A TOR yeast 108.2 and MEP2-GFP yeast 102.2.
For C1CCCCCC(NCCN2CCNCC2)CCCCC1 the results were CIT2 TOR yeast 98.3, LAP4-GFP MLPCN 100.6, AGP1 TOR yeast 98.4, RPL19A TOR yeast 102.2 and MEP2-GFP yeast 102.8.
For O=C(c1ccc2ccccc2n1)N(CCO)Cc1ccccc1 the results were CIT2 TOR yeast 102.0, LAP4-GFP MLPCN 94.4, AGP1 TOR yeast 97.5, RPL19A TOR yeast 107.8 and MEP2-GFP yeast 105.7.
`O=C(Nc1cc(F)c(Br)cc1F)c1ccc(Cl)cc1` gave CIT2 TOR yeast 125.6, LAP4-GFP MLPCN 154.4*, AGP1 TOR yeast 138.6, RPL19A TOR yeast 78.2 and MEP2-GFP yeast 259.6*.
For O=C(NC1=NCCS1)c1cccc(Br)c1 the results were CIT2 TOR yeast inconclusive, LAP4-GFP MLPCN 108.3, AGP1 TOR yeast 16.9, RPL19A TOR yeast 66.0 and MEP2-GFP yeast 185.4*[may fluoresce violet].
For O=C(Cc1ccccc1F)NCC(c1ccco1)N1CCCCC1 (stereo not given) the results were CIT2 TOR yeast 101.0, LAP4-GFP MLPCN 98.4, AGP1 TOR yeast 97.8, RPL19A TOR yeast 94.4 and MEP2-GFP yeast 98.1.
Screening COC(=O)c1ccccc1NC(=O)CSc1n[nH]c(-c2ccco2)n1 returned CIT2 TOR yeast 105.3, LAP4-GFP MLPCN 102.6, AGP1 TOR yeast 101.7, RPL19A TOR yeast 109.8 and MEP2-GFP yeast 112.1.
`COc1ccc(CNC(=O)C(CC(C)C)NC(=O)c2ccccc2C)cc1` (stereo not given) gave CIT2 TOR yeast inconclusive, LAP4-GFP MLPCN 73.8, AGP1 TOR yeast 18.0, RPL19A TOR yeast 51.0 and MEP2-GFP yeast 200.4*[may fluoresce violet].
CC(=O)NCC1=C(NC(C)=O)C2CC1C(C)(C)C2C (stereo not given) was read as CIT2 TOR yeast inconclusive, LAP4-GFP MLPCN 66.7, AGP1 TOR yeast inconclusive, RPL19A TOR yeast 26.9*[may fluoresce violet] and MEP2-GFP yeast 599.9*[may fluoresce violet].
Screening Cc1ccc2c(c1)c(N=NC(N)=O)c(O)n2C returned CIT2 TOR yeast 98.5, LAP4-GFP MLPCN 99.6, AGP1 TOR yeast 98.9, RPL19A TOR yeast 93.7 and MEP2-GFP yeast 94.3.
For O=S(=O)(c1ccc(Cl)nc1)N1CCCc2ccccc21 the results were CIT2 TOR yeast inconclusive, LAP4-GFP MLPCN 70.9, AGP1 TOR yeast inconclusive, RPL19A TOR yeast 52.9 and MEP2-GFP yeast 206.7*[may fluoresce violet].
`Cc1nnsc1S(=O)c1ccc(Cl)cc1` (stereo not given) gave CIT2 TOR yeast 113.2, LAP4-GFP MLPCN 127.9, AGP1 TOR yeast 117.9, RPL19A TOR yeast 96.2 and MEP2-GFP yeast 98.9.
CCC(=O)N/C(N)=N/c1nc2ccccc2o1 was read as CIT2 TOR yeast 92.2, LAP4-GFP MLPCN 176.1*, AGP1 TOR yeast 99.9, RPL19A TOR yeast 87.2 and MEP2-GFP yeast 109.7.
CC1(C)CC(=O)C(C#N)=C(NCCCO)C1 was read as CIT2 TOR yeast 100.1, LAP4-GFP MLPCN 90.7, AGP1 TOR yeast 93.1, RPL19A TOR yeast 96.2 and MEP2-GFP yeast 106.0.
For COc1ccc2c(c1)CC/C(=C/c1cc(OC)c(OC)c(OC)c1)C2=O the results were CIT2 TOR yeast 93.0, LAP4-GFP MLPCN 111.5, AGP1 TOR yeast 110.7, RPL19A TOR yeast 102.6 and MEP2-GFP yeast 107.1.
For O=S(=O)(Nc1nc2c(s1)CCCC2)c1ccc2ccccc2c1 the results were CIT2 TOR yeast 104.1, LAP4-GFP MLPCN 93.7, AGP1 TOR yeast 99.0, RPL19A TOR yeast 96.2 and MEP2-GFP yeast 97.5.
CC(C)NC(=O)COc1ccc(S(=O)(=O)N(C)Cc2ccccc2)cc1 was read as CIT2 TOR yeast inconclusive, LAP4-GFP MLPCN 92.5, AGP1 TOR yeast 18.4, RPL19A TOR yeast 71.3 and MEP2-GFP yeast 407.7*[may fluoresce violet].
`CC(C)(C)S(=O)(=O)c1cnc2c(-c3ccc(F)cc3)cnn2c1N` gave CIT2 TOR yeast 93.2, LAP4-GFP MLPCN 83.5, AGP1 TOR yeast 90.9, RPL19A TOR yeast 86.5 and MEP2-GFP yeast 92.1.
For Cn1c(C(=O)NCCN2CCOCC2)cc2c(=O)n3ccccc3nc21 the results were CIT2 TOR yeast inconclusive, LAP4-GFP MLPCN 68.1, AGP1 TOR yeast inconclusive, RPL19A TOR yeast 45.9*[may fluoresce violet] and MEP2-GFP yeast 263.0*[may fluoresce violet].
COc1ccccc1NC1=C(C)C(=O)CC1 was read as CIT2 TOR yeast inconclusive, LAP4-GFP MLPCN 90.2, AGP1 TOR yeast 17.3, RPL19A TOR yeast 89.6 and MEP2-GFP yeast 314.7*[may fluoresce violet].
Screening O=C1/C(=C/c2ccco2)SC(=S)N1C1CCS(=O)(=O)C1 (stereo not given) returned CIT2 TOR yeast inconclusive, LAP4-GFP MLPCN inconclusive, AGP1 TOR yeast inconclusive, RPL19A TOR yeast 16.5*[may fluoresce violet] and MEP2-GFP yeast inconclusive.
For O=C(O)C1=CC[C@@H](c2ccc(Cl)cc2)N(S(=O)(=O)c2ccc(Cl)cc2)[C@H]1c1ccccc1 the results were CIT2 TOR yeast 115.8, LAP4-GFP MLPCN 137.2, AGP1 TOR yeast 87.5, RPL19A TOR yeast 98.6 and MEP2-GFP yeast 91.7.
`OCC1C2c3ccccc3C(c3ccccc32)C1CO` (stereo not given) gave CIT2 TOR yeast 90.3, LAP4-GFP MLPCN 103.1, AGP1 TOR yeast 94.7, RPL19A TOR yeast 94.6 and MEP2-GFP yeast 98.4.
Screening CC(=O)c1cccc(NC(=O)Nc2ccccc2)c1 returned CIT2 TOR yeast inconclusive, LAP4-GFP MLPCN 79.3, AGP1 TOR yeast 80.0, RPL19A TOR yeast 57.2 and MEP2-GFP yeast 581.7*[may fluoresce violet].
COc1ccc(N=c2oc3cc(O)ccc3cc2C(=O)NCC2CCCO2)c(OC)c1 (stereo not given) was read as CIT2 TOR yeast inconclusive, LAP4-GFP MLPCN 82.3, AGP1 TOR yeast inconclusive, RPL19A TOR yeast 43.2*[may fluoresce violet] and MEP2-GFP yeast 348.3*[may fluoresce violet].
NC(=O)C1CCCN(C(=O)c2ccc(Cl)cc2)C1 (stereo not given) was read as CIT2 TOR yeast 99.9, LAP4-GFP MLPCN 102.6, AGP1 TOR yeast 104.9, RPL19A TOR yeast 100.5 and MEP2-GFP yeast 107.7.
`CN(C)c1ccc(-n2cccc2/C=C/[N+](=O)[O-])cc1` gave CIT2 TOR yeast 89.7, LAP4-GFP MLPCN 154.8*, AGP1 TOR yeast 96.4, RPL19A TOR yeast 92.1 and MEP2-GFP yeast 98.7.
CCCN1CCc2c(sc(NC(=O)Cc3ccc(F)cc3)c2C(N)=O)C1 was read as CIT2 TOR yeast 104.0, LAP4-GFP MLPCN 104.8, AGP1 TOR yeast 100.7, RPL19A TOR yeast 100.3 and MEP2-GFP yeast 98.7.
`COc1cccc(/C=N/NC(=O)CC2C(=O)NN=C2C)c1O` (stereo not given) gave CIT2 TOR yeast inconclusive, LAP4-GFP MLPCN inconclusive, AGP1 TOR yeast inconclusive, RPL19A TOR yeast 11.2*[may fluoresce violet] and MEP2-GFP yeast inconclusive.

Screening data from PubChem BioAssay.
